PubChem BioAssay (NCI)
About 83,000 compounds went through this panel and 20% of them were active in at least one assay; those are over-represented in the sample as a whole.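 How to read the values: 0–100, growth inhibition (40 = 60% inhibited); 0, no net growth; -100 to 0, cell death (-40 = 40% of starting cells died; -100 = all dead).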 Values without a mark were called inactive. Active and inactive are the calls of the source.

The molecules below were run on SNB-75 CNS (assay: NCI-60 one-dose screen, 48 h (100 = growth as untreated, 0 = no growth, -100 = all killed)). Conditions: 10 µM unless noted.
Protocol: Growth inhibition of the SNB-75 human tumor cell line is measured as a screen for anti-cancer activity. Cells are grown in 96 well plates and exposed to the test compound for 48 hours. Compounds are tested at a single concentration, which is 10^-5 M for most compounds. The reported endpoint is percent growth (GI% or GIPRCNT), where numbers from 0 - 100% represent growth inhibition, and numbers from -100% - 0 represent cell death. For example, a value of 40 represents 60% growth inhibition. A value of 0 means no net growth occurred over the course of the experiment. A value of -40 indicates 40% of cells at the beginning of the experiment died by the end of the experiment. A value of -100 means all cells are dead at the end of the experiment.
NCI-60 Human Tumor Cell Lines Screen was performed using the standard one-dose NCI protocol, which is described in more detail at https://dtp.cancer.gov/discovery_development/nci-60/default.htm.
Compounds with GIPRCNT values below 10 were considered active. Activity score was based on GIPRCNT using the following formula: […]
Score is 0 for GIPRCNT values of 100 or above, 50 for GIPRCNT values of 0, and 100 for GIPRCNT values of -100.

SMILES | growth
O=C(CCCN1C(=O)/C(=C/c2ccccc2F)SC1=S)N1CCOCC1 | 79.3%
OC1CCN(CCCOc2c3ccc(Cl)cc3nc3c2oc2ccccc23)CC1 | -19.1% (active)
Cc1c(NC(=O)CSc2nc3sc4c(c3c(=O)n2-c2ccc(Cl)cc2)CCCC4)c(=O)n(-c2ccccc2)n1C | 72.6%
COc1cc2nc(-c3ccc(Cl)cc3)cc(OCCCNCC3CCCO3)c2cc1OC (stereo not given) | 60.4%
COc1ccccc1/C=C/C=N/NC1=NC2C(S1)N(C)C(=O)N2C (stereo not given) | 18.5%
CCOC(=O)c1c(Nc2ccccc2)nn2c(-c3ccco3)c(C#N)cnc12 | 30.5%
C=CCSc1ccc2c(c1)C(N1CCNCC1)=Nc1ccccc1O2 | 79.8% [8.25 µM]
CCOC(=O)c1c(Nc2ccccc2)nn2c(N)c(C#N)c(-c3ccc(Cl)cc3)nc12 | -11.2% (active)
N#Cc1nc(-c2ccccc2)oc1S(N)(=O)=O | 91.7%
N#Cc1nc(-c2ccccc2)oc1N1CCC(CO)C1 (stereo not given) | 89%
CS(=O)(=O)Nc1ccc(-c2nn(-c3ccc(S(C)(=O)=O)cc3)cc2/C=C/C(=O)c2ccc(NC(=O)CO[N+](=O)[O-])cc2)cc1 | 108%
COc1cccc(-c2nn(-c3ccccc3)cc2-c2ccnc(N3CCN(C(=O)c4ccccc4)CC3)c2)c1 | 65.9%
COc1ccc(NC2=CC(=O)C(C)=C(C)C2=O)cc1 | 123%
COC(=O)C1CN(S(=O)(=O)/N=C2\NC(=O)NC2=C(Cl)Cl)C1 | 113%
CCC/C=C/C=C/C(=O)N[C@@H](Cc1cc(F)cc(F)c1)C(=O)N[C@@H]1C(=O)N2CCC[C@H]2C(=O)N2CCCC[C@H]2C(=O)N[C@@H](C)C(=O)N2C[C@H](C)C[C@H]2C(=O)O[C@H]1C | 28.5%
OC1CCN(CCCOc2c3ccccc3nc3c2oc2ccccc23)CC1 | -1.06% (active)
N#Cc1nc(-c2ccccc2)oc1S(=O)(=O)N1CCN(CCc2ccccn2)CC1 | 87.2%
N#Cc1c(-c2ccc(F)cc2)nc2c(C#N)c(Nc3ccccc3)nn2c1N | 101%
O=C(CSc1nc2sc3c(c2c(=O)n1-c1ccc(Cl)cc1)CCCC3)N/N=C/c1ccc(F)cc1 | 107%
C=CCn1c(SCC(=O)c2ccc(Br)cc2)nnc1-c1c[nH]c2ccccc12 | 106%

SMILES | growth
C=C1CC[C@H]2[C@@](C)(CCC3OC(c4ccc(OCc5cn(C6CC(OC(C)=O)C(OC(C)=O)C(COC(C)=O)O6)nn5)cc4)OC[C@]32C)[C@@H]1/C=C/C1=CCOC1=O (stereo not given in full) | 94.8%
O=[N+]([O-])c1ccc(O)c2ncccc12 | 48.5%
COc1ccc(C(=O)c2cc(C(=O)/C=C/c3c(Cl)cccc3Cl)c3cc(C)ccn23)cc1 | 76.7%
CCOc1ccc2nc(NC(=O)c3ccc(C(F)(F)F)cc3)sc2c1 | 102%
C#Cc1nc(C2=C(C)C(O)CC2)cs1 (stereo not given) | 96.1%
CN(C)CCCOc1c2ccc(Cl)cc2nc2c1oc1ccc(Cl)cc12 | 18.3%
O=c1[nH]c2ccc(Cl)cc2cc1CSc1ccccc1Nc1nccc(-c2ccc(Cl)cc2)n1 | 76.6%
COc1ccc2[nH]cc(-c3cc(N)n4nc(-c5c[nH]c6ccc(OC)cc56)cc4n3)c2c1 | 106%
C/C(=N/NC(N)=S)c1ccc(Nc2nc(SCC(C)C)nc(-c3ccc(F)cc3)c2C#N)cc1 | 80.6%
CN(C)CCCOc1c2ccc(Cl)cc2nc2c1oc1ccccc12 | -18.6% (active)
COc1ccc(COc2ccc(/C=C3/C(=O)Nc4cc(Cl)ccc43)cc2)cc1 | 83.8%
CC(C)(C)Nc1nc2c(OCCc3ccccc3)cccn2c1-c1ccccc1Cl | 34.5%
CN(C)CCCOc1c2ccccc2nc2c1oc1ccc(Cl)cc12 | 5.58% (active)
CNC(=O)c1cc(-c2ccc(NC(=O)Nc3ccc(N4CCN(C)CC4)c(C(F)(F)F)c3)cc2)nc2cccnc12 | -83.1% (active)
O=C1[C@H]2Cc3c([nH]c4ccccc34)[C@@H](c3ccc(Br)cc3)N2C(=O)CN1C1CCN(Cc2ccccc2)CC1 | 51.1%
CC(=O)Nc1cc(F)cc(-c2ccc3[nH]cc(-c4ccccc4)c3n2)c1 | 111%
CCN1C(=S)N(CC)C2C1N=C(SC)N2/N=C/C=C/c1ccccc1[N+](=O)[O-] (stereo not given) | 82.2%
COC(=O)C(C)NS(=O)(=O)/N=C1\NC(=O)NC1=C(Cl)Cl (stereo not given) | 98.8%
Cc1cc(C(NC(=O)CCCCCNc2cccc3c2C(=O)N(C2CCC(=O)NC2=O)C3=O)c2cccnc2)c(O)c2ncccc12 (stereo not given) | 8.96% (active)
COc1cc(-c2ccc3ncnc(NC(C)c4ccccc4)c3c2)cnc1OC (stereo not given) | 32.8%
